# Assay results reported in article PMC12820563, “FoxP3 forms a head-to-head dimer in vivo and stabilizes its multimerization on adjacent microsatellites”.
# In all, about 16,000 sequences were measured (“rpm ratio (pull-down/input)”: median about 0.5, highest 2% from about 5.5 on). The sample holds the highest values, similar sequences and a random draw of the others, so the mix is not that of the screen.
# Target: T1, MBP-FoxP3dN (Mus musculus, UniProt Q99JB6 188-423)
# T1 sequence: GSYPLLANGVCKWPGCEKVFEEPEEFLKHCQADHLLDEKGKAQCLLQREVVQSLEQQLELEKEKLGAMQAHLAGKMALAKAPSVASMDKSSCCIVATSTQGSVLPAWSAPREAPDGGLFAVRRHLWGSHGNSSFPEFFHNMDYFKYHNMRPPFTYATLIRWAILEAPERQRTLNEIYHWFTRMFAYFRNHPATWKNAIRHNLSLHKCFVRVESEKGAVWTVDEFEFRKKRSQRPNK
# Test: PD-seq (MBP pull-down with sequencing); 20 mM Tris-HCl pH 7.5, 100 mM NaCl, 1.5 mM MgCl2, 0.4 uM protein, 0.1 uM dsDNA library, 30 min, room temperature, amylose pull-down; high values mean tight binding
# Conditions: protein: recombinant; tags: His6-MBP; chain copies: 2; dsDNA, one strand shown
# How it was run: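 Mouse FoxP3 or FoxP1 fragment lacking the N-terminus, His6-MBP-tagged and expressed in E. coli, was incubated at 0.4 µM with 0.1 µM Klenow-filled degenerate double-stranded DNA library for 30 min at room temperature in Tris pH 7.5 buffer with NaCl and MgCl2. Complexes captured on amylose resin were washed three times and their DNA sequenced on Illumina. Binding is reads-per-million enrichment of pull-down over input, replicates pooled.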
row,Sequence,binding signal
1,GATGATTGTTCTCCCAGCTGATGAATTTCATAGTTCGAGTAAACAAATTTTCCTAATCTTTCTGTTCAAGCGCCATCTAC,0.583 RPM ratio (pull-down/input)
2,GATGATTGTTCTCCCAGCTGATGAATTGGGGCATTCGAGTAAACAAATTTTCCTAATCTTTCTGTTCAAGCGCCATCTAC,4.3 RPM ratio (pull-down/input)
3,GATGATTGTTCTCCCAGCTGATGAATTGACGCATTCGAGTAAACAAATTTTCCTAATCTTTCTGTTCAAGCGCCATCTAC,5.74 RPM ratio (pull-down/input)
4,GATGATTGTTCTCCCAGCTGATGAATTGAAGGGATCGAGTAAACAAATTTTCCTAATCTTTCTGTTCAAGCGCCATCTAC,0.265 RPM ratio (pull-down/input)
5,GATGATTGTTCTCCCAGCTGATGAATTAAGCCGATCGAGTAAACAAATTTTCCTAATCTTTCTGTTCAAGCGCCATCTAC,0.427 RPM ratio (pull-down/input)
6,GATGATTGTTCTCCCAGCTGATGAATTGGCCCGGTCGAGTAAACAAATTTTCCTAATCTTTCTGTTCAAGCGCCATCTAC,0.201 RPM ratio (pull-down/input)
7,GATGATTGTTCTCCCAGCTGATGAATTAATTATGTCGAGTAAACAAATTTTCCTAATCTTTCTGTTCAAGCGCCATCTAC,1.89 RPM ratio (pull-down/input)
8,GATGATTGTTCTCCCAGCTGATGAATTTCTGTCTTCGAGTAAACAAATTTTCCTAATCTTTCTGTTCAAGCGCCATCTAC,0.368 RPM ratio (pull-down/input)
9,GATGATTGTTCTCCCAGCTGATGAATTGCCAAATTCGAGTAAACAAATTTTCCTAATCTTTCTGTTCAAGCGCCATCTAC,0.453 RPM ratio (pull-down/input)
10,GATGATTGTTCTCCCAGCTGATGAATTGGTTGGTTCGAGTAAACAAATTTTCCTAATCTTTCTGTTCAAGCGCCATCTAC,3.77 RPM ratio (pull-down/input)
11,GATGATTGTTCTCCCAGCTGATGAATTGTGTTAGTCGAGTAAACAAATTTTCCTAATCTTTCTGTTCAAGCGCCATCTAC,5.98 RPM ratio (pull-down/input)
12,GATGATTGTTCTCCCAGCTGATGAATTGTATCTCTCGAGTAAACAAATTTTCCTAATCTTTCTGTTCAAGCGCCATCTAC,1.51 RPM ratio (pull-down/input)
13,GATGATTGTTCTCCCAGCTGATGAATTTTGCCATTCGAGTAAACAAATTTTCCTAATCTTTCTGTTCAAGCGCCATCTAC,5.66 RPM ratio (pull-down/input)
14,GATGATTGTTCTCCCAGCTGATGAATTTAGCATCTCGAGTAAACAAATTTTCCTAATCTTTCTGTTCAAGCGCCATCTAC,6.55 RPM ratio (pull-down/input)
15,GATGATTGTTCTCCCAGCTGATGAATTTGTCTTCTCGAGTAAACAAATTTTCCTAATCTTTCTGTTCAAGCGCCATCTAC,4.22 RPM ratio (pull-down/input)
16,GATGATTGTTCTCCCAGCTGATGAATTTTTTCAATCGAGTAAACAAATTTTCCTAATCTTTCTGTTCAAGCGCCATCTAC,0.247 RPM ratio (pull-down/input)
17,GATGATTGTTCTCCCAGCTGATGAATTGTTTGTGTCGAGTAAACAAATTTTCCTAATCTTTCTGTTCAAGCGCCATCTAC,8.22 RPM ratio (pull-down/input)

row,Sequence,binding signal
1,GATGATTGTTCTCCCAGCTGATGAATTCGTTGTGTCGAGTAAACAAATTTTCCTAATCTTTCTGTTCAAGCGCCATCTAC,5.69 RPM ratio (pull-down/input)
2,GATGATTGTTCTCCCAGCTGATGAATTGATTTATTCGAGTAAACAAATTTTCCTAATCTTTCTGTTCAAGCGCCATCTAC,2.58 RPM ratio (pull-down/input)
3,GATGATTGTTCTCCCAGCTGATGAATTCTTTGCGTCGAGTAAACAAATTTTCCTAATCTTTCTGTTCAAGCGCCATCTAC,0.489 RPM ratio (pull-down/input)
4,GATGATTGTTCTCCCAGCTGATGAATTCAAAACCTCGAGTAAACAAATTTTCCTAATCTTTCTGTTCAAGCGCCATCTAC,0.276 RPM ratio (pull-down/input)
5,GATGATTGTTCTCCCAGCTGATGAATTCCTTGCATCGAGTAAACAAATTTTCCTAATCTTTCTGTTCAAGCGCCATCTAC,0.828 RPM ratio (pull-down/input)
6,GATGATTGTTCTCCCAGCTGATGAATTGTTATCCTCGAGTAAACAAATTTTCCTAATCTTTCTGTTCAAGCGCCATCTAC,2.64 RPM ratio (pull-down/input)
7,GATGATTGTTCTCCCAGCTGATGAATTAGGCGCCTCGAGTAAACAAATTTTCCTAATCTTTCTGTTCAAGCGCCATCTAC,1.35 RPM ratio (pull-down/input)
8,GATGATTGTTCTCCCAGCTGATGAATTTAGCCTCTCGAGTAAACAAATTTTCCTAATCTTTCTGTTCAAGCGCCATCTAC,5.79 RPM ratio (pull-down/input)
9,GATGATTGTTCTCCCAGCTGATGAATTGCATTTCTCGAGTAAACAAATTTTCCTAATCTTTCTGTTCAAGCGCCATCTAC,2.75 RPM ratio (pull-down/input)
10,GATGATTGTTCTCCCAGCTGATGAATTCCATTCGTCGAGTAAACAAATTTTCCTAATCTTTCTGTTCAAGCGCCATCTAC,0.494 RPM ratio (pull-down/input)
11,GATGATTGTTCTCCCAGCTGATGAATTTAGTAAATCGAGTAAACAAATTTTCCTAATCTTTCTGTTCAAGCGCCATCTAC,0.439 RPM ratio (pull-down/input)
12,GATGATTGTTCTCCCAGCTGATGAATTCCCTGCCTCGAGTAAACAAATTTTCCTAATCTTTCTGTTCAAGCGCCATCTAC,0.312 RPM ratio (pull-down/input)
13,GATGATTGTTCTCCCAGCTGATGAATTACTCATCTCGAGTAAACAAATTTTCCTAATCTTTCTGTTCAAGCGCCATCTAC,0.431 RPM ratio (pull-down/input)
14,GATGATTGTTCTCCCAGCTGATGAATTCGGTAGGTCGAGTAAACAAATTTTCCTAATCTTTCTGTTCAAGCGCCATCTAC,0.485 RPM ratio (pull-down/input)
15,GATGATTGTTCTCCCAGCTGATGAATTTGCAGTATCGAGTAAACAAATTTTCCTAATCTTTCTGTTCAAGCGCCATCTAC,1.49 RPM ratio (pull-down/input)
16,GATGATTGTTCTCCCAGCTGATGAATTCTTTGTATCGAGTAAACAAATTTTCCTAATCTTTCTGTTCAAGCGCCATCTAC,0.57 RPM ratio (pull-down/input)
17,GATGATTGTTCTCCCAGCTGATGAATTTGTCGGTTCGAGTAAACAAATTTTCCTAATCTTTCTGTTCAAGCGCCATCTAC,3.1 RPM ratio (pull-down/input)
